PubChem BioAssay (Tox21)
Records with an inconclusive call do not appear. Values without a mark were called inactive. Calls of active or inactive are those of the source. The call rests on the fitted dose curve; in most records, active means well fitted cell-killing curve with a large enough effect in the repeat runs; inconclusive means weak or mixed curves; inactive means flat fitted curve, though single readings scatter.

Experiment: qHTS RealTime-Glo MT Cell Viability Assay in HepG2 cells - 24 hour (AID 1224867); further: nearly all actives have a fitted effect of over 50% in size
Conditions: RealTime-Glo luminescence; series mostly up to 76.8 µM; activity change, negative = cytotoxicity: at the top concentration
From the text: U.S. Tox21 Program National Center for Advancing Translational Sciences [NCATS] NIH Chemical Genomics Center [NCGC] U.S. Environmental Protection Agency [EPA] National Institutes of Environmental Health Sciences [NIEHS] National Toxicology Program [NTP] U.S. Food and Drug Administration [FDA] Tox21 Assay Overview: Measure of cell viability is critical in the cell-base assay. Analysis of cell viability is necessary for the characterization of cell responses to cytotoxic drugs and environmental stress. A RealTime-Glo MT Cell Viability Assay to monitor cell viability in real time of continues cell culture during 40 hours of compound treatment was used to screen Tox21 10K library compounds in HepG2 cells. The RealTime-Glo MT Cell Viability Assay is a nonlytic, homogeneous, bioluminescent method to measure cell viability in real time using a simple, plate-based method. The assay involves adding NanoLuc luciferase and a cell-permeant prosubstrate to cells in culture. Viable cells reduce the proprietary prosubstrate to generate a substrate for NanoLuc luciferase. This substrate diffuses from cells into the surrounding culture medium, where it is rapidly used by the NanoLuc Enzyme to produce a luminescent signal. The signal correlates with the number of viable cells, making the assay well suited for cytotoxicity studies.
Tox21 Assay Protocol Summary: The mixture of HepG2 cell suspension and reagents were dispensed at 600cells/6 ul/well in 1536-well tissue culture treated black solid bottom plates using a Multidrop dispenser. After the assay plates were incubated at a 37 C/5% CO2 incubator for 5 hours, 23 nL of compounds dissolved in DMSO, positive and negative controls was transferred to the assay plate by a pintool work station. The plates were incubated at 37 C for 40 hours. The luminescence intensity were measured at 0h, 8h, 16h, 24h, 32h and 40h time points using ViewLux plate reader during compound treatment.
On the % scale 0 is the no-effect control and ±100 the full control effect; potency means the concentration at half of the fitted maximal effect.

SMILES	activity change, negative = cytotoxicity	Potency
CCCC(C)C=O (stereo not given)	4.42%	–
CC(C)=CCC[C@H](C)CC=O	-4.51%	–
CC1=CC[C@@H](C(C)(C)O)CC1	1.49%	–
CC(=O)CC(N)=O	-0.667%	–
O=C1OCc2ccccc21	2.43%	–
CCCCCc1ccc(O)cc1	-0.614%	–
O=C(Nc1ccc([N+](=O)[O-])cc1)Nc1ccc([N+](=O)[O-])cc1 (tested in a mixture with another compound)	-12.4% [at 35.3 µM]	–
CCc1cccc(CC)c1	-0.158%	–
CCCCCN=C(N)N/N=C/c1c[nH]c2ccc(OC)cc12	–	6.01 µM (active)
Nc1ccc(Oc2cccc(Oc3ccc(N)cc3)c2)cc1	-3.72%	–
Nc1c(Br)cc([N+](=O)[O-])cc1Br	-1.21%	–
CC(C)(C)c1cc(CCC(=O)OCCSCCOC(=O)CCc2cc(C(C)(C)C)c(O)c(C(C)(C)C)c2)cc(C(C)(C)C)c1O	-3.41% [at 35.3 µM]	–
CN1CCN(CCCN2c3ccccc3Sc3ccc(Cl)cc32)CC1	–	21.3 µM (active)
O=[N+]([O-])c1ccc(CO)cc1	3.5%	–
CCc1c(C)cc(N)c(CC)c1N	1.19%	–
CN1CCN(CCCN2c3ccccc3Sc3ccc(C(F)(F)F)cc32)CC1	–	23.9 µM (active)
CCCCCCCCCC[N+](C)(CCCCCCCCCC)CCC[Si](OC)(OC)OC	–	43.6 µM (active)
C=Cc1ccncc1	5.5%	–
Nc1cc([N+](=O)[O-])cc(Cl)c1O	-4.69%	–
CC(c1cc(C(C)(C)C)cc(C(C)(C)C)c1O)c1cc(C(C)(C)C)cc(C(C)(C)C)c1O	-4.53%	–

SMILES	activity change, negative = cytotoxicity	Potency
CCOC(=O)[C@H](C)O	3.29%	–
CCC(=O)OC/C=C(\C)CCC=C(C)C	-5.13%	–
N#Cc1nc(Cl)c(Cl)c(Cl)c1Cl	–	24.5 µM (active)
CCOc1ccc([N+](=O)[O-])cc1	-10.8%	–
Cc1ccc2nc(-c3ccc(N)cc3)sc2c1S(=O)(=O)O	-6.96% [at 35.3 µM]	–
C=COCCCC	0.0786%	–
CN1CCN(c2ccccc2/C=C2\SCCN(c3ccc(Cl)c(Cl)c3)C2=O)CC1	–	38.9 µM (active)
O=c1cc[nH]cc1	7.19%	–
O=C(c1ccccc1)c1ccc(Cl)cc1	-5.79%	–
C[C@H]1O[C@@H](O[C@H]2CC[C@@]3(C)[C@H](CC[C@@H]4[C@@H]3C[C@@H](O)[C@]3(C)[C@@H](C5=CC(=O)OC5)CC[C@]43O)C2)C[C@H](O)[C@@H]1O[C@H]1C[C@H](O)[C@H](O[C@H]2C[C@H](O)[C@H](O[C@@H]3O[C@H](CO)[C@@H](O)[C@H](O)[C@H]3O)[C@@H](C)O2)[C@@H](C)O1	-19.3% [at 35.3 µM]	–
CCCCCCCCCCCCS(=O)(=O)Cl	3.24% [at 15.8 µM]	–
CC(C)=NNC(N)=S	0.563%	–
COc1cccc(-c2ccc(/C=C\CN3CCCCCC3)cc2Cl)c1	–	43.4 µM (active)
Cc1cccc(C)c1C	-2.02%	–
O[Si](c1ccccc1)(c1ccccc1)c1ccccc1	-15.7%	–
c1ccc2c(c1)-c1ccc3ccc4cccc5cc-2c1c3c45	-2.08% [at 35.3 µM]	–
COc1cc(C(C)C)ccc1C	0.531% [at 15.8 µM]	–
Cc1cc(F)ccc1-c1cc(N2CC[C@@H](O)[C@H]2CO)ncc1N(C)C(=O)C(C)(C)c1cc(C(F)(F)F)cc(C(F)(F)F)c1	–	38.3 µM (active)
C=C(C)CCO	-0.887%	–
NC(=O)c1ccccc1Cl	-0.401%	–
